Many of the other results were omitted from the sample, so hits are more common in it than they were.
Pf Dd2 growth: inhibitors of Plasmodium falciparum Dd2 growth. P. falciparum Dd2 growth, SYBR Green, 72 h. Potency, µM (titrated, usually from 28.9 µM), for the others: top-dose activity, negative = inhibition, most hits filed as inhibitors. 4.3% of 120,000 active. AID 1347417; active = well fitted inhibition curve with a large enough effect;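 note: plate controls were DMSO vehicle for no effect and reference drug for full effect; nearly all actives have a fitted effect of over 65% in size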
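Readout: SYBR Green fluorescence, 485 nm excitation, 535 nm emission, after ~16 h lysis at 37C. Before that, Dd2-infected red cells (2.5% hematocrit) grew 72 h with compound, 29 uM top final concentration.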
Starred values were filed as active, the others as inactive; i = inactive; [ ] = dose if it differs, or a comment. Potency is the fitted concentration of half-maximal effect.

SMILES	Pf Dd2 growth
CCC1Oc2ccc(NC(=O)c3cccc(F)c3)cc2CN(Cc2ccccc2F)C1=O (centres undefined)	-6%
CN(C)c1ccc(CNC(=O)c2ccc3nc(Cc4ccccc4)oc3c2)cc1	-26%
Cc1ccccc1-c1ncc(CN2CCN(c3ccncc3C)CC2)cn1	-19%
CC(C)N(C)Cc1ccc(-c2nc(-c3cccnc3)cc(=O)[nH]2)cc1	-28%
CCN1CCN(CCNC(=O)C2CCCCC(=O)N2Cc2ccccc2)CC1 (centres undefined)	-3%
CN1CC2(CCN(Cc3ccccc3)CC2)CC1C(=O)N1CCOCC1 (centres undefined)	-30%
COc1ccc(CNc2ncnc3c2CN(C2CCCNCC2)C(=O)CN3C)cc1OC (centres undefined)	-1%
CN(CC1CCOC1)C(=O)Cc1ccccc1 (centres undefined)	i[5.79 µM]
Cc1cccc(NC(c2cccc(Cl)c2)c2ccc3cccnc3c2O)n1 (centres undefined)	2.5µM*
O=C(c1ccccc1)N1CCC(N2CC3CC(C2)[C@H]2CCCC(=O)N2C3)CC1 (some centres undefined)	12%
CCn1cnnc1CC1CCN(C(=O)c2ccc3ccccc3n2)C1 (centres undefined)	i
Cc1cc(C(=O)N2CC[C@H]3C(=O)NCCCCCCN(Cc4ccncc4)[C@@H]3C2)n(C)n1	-1%
COc1ccccc1C(=O)N1CCC(Oc2ccccc2)C1 (centres undefined)	i
CCc1nnc([C@@H]2CC(F)(F)CN2C(=O)c2ocnc2C)o1	i
Cc1nc(CN2CCN(C(=O)Cn3nnnc3CN3C[C@@H](C)O[C@@H](C)C3)CC2)cs1	5%
COc1ccc(C[C@H](NC(=O)C2=C[C@@H](NC(=O)CSCC(=O)O)[C@@H](O)[C@H](O)C2)C(N)=O)cc1	17%
COc1ccc(Br)cc1CNC(=O)c1ccc(-n2c(C)cc3c2CCC(C)C3)cc1 (centres undefined)	13µM*
CCc1ccccc1NC(=O)CN1C(=O)NC2(CCC(C)CC2)C1=O (centres undefined)	i
COc1cccc([S+](=O)([O-])N2CCC(C(=O)O)(c3ccccc3)CC2)c1	7%
CC1=C[C@@H](CNCc2ccc(Cl)cc2)[C@H](C(C)C)C[C@H]1Cc1nnc(-c2cncn2C)o1	4µM*
Cc1noc(-c2ccn3c(CNC(=O)c4cccc(Cl)c4)nnc3c2)n1	i
CCCCc1ccc(NC(=O)N2CCCC2c2nncn2C2CCCC2)cc1 (centres undefined)	-23%
CCOc1ccc(Cn2c(CNS(=O)(=O)c3cccc(Cl)c3)nc3cccnc32)cc1	-8%
CCCNC(=O)NC[C@@H]1C=C(C)[C@H](Cc2nc3ccc(OC)cc3[nH]2)C[C@H]1C(C)C	10µM*
Cc1nn(-c2ccc(C(C)C)cc2)c(C)c1[C@@H]1C=C[C@@H](NCc2ccc(F)cc2)C1	4µM*
SMILES	Pf Dd2 growth
Cc1ccn2c(Nc3ccc4c(c3)OCO4)c(-c3ccc(N(C)C)cc3)nc2c1	13µM*
O=C(c1cccnc1)N1CCCCCCn2c(nnc2-c2ccc(F)cc2)CC1	-18%
Clc1ccc(CNc2ncnc3onc(-c4ccc(Cl)cc4)c23)cc1	i
NC(=O)C1(c2nc(COc3ccccc3)nn2-c2ccc3c(c2)OCO3)CC1	12%
Cc1cc(=O)n(Cc2ccccc2)c2c1c(C)nn2-c1ccccc1	7%
O=C1NCCCN1C1CCN(Cc2cccc(C(F)(F)F)c2)CC1	i
CS(=O)(=O)c1ccc(OCC2(CNC(=O)N3CCOCC3)C[C@@H](O)[C@@H](O)C2)cc1 (some centres undefined)	20%[44.1 µM]
CC(C)c1noc(CC2CCN(C(=O)c3ccc(F)c(Cl)c3)CC2)n1	8%
Cc1c(C)n(Cc2ccccc2)c2ccc(C(=O)NC(C)c3ccccc3)cc12 (centres undefined)	-10%
O=C(O)c1ccc(CN2Cc3[nH]cnc3C[C@H]2C(=O)NCc2ccco2)cc1	4%[44.1 µM]
O=C(c1ccc(C2CCNC2)cc1)N(Cc1ccccc1)CC1CCC1 (centres undefined)	13µM*
COc1ccc(-c2cc(-c3cccnc3)c3cncn3c2)cc1OC	10µM*
CCc1nc2c(c(-c3ccc(OC)cc3)n1)CCN(C(=O)c1ccccc1OC)CC2	-10%
Cc1ccccc1NC(=O)c1ccc2c(c1)c(C)c(C)n2Cc1ccccc1	-3%
COc1ccc(C(=O)N2C[C@@H]3C[C@H](C2)c2c(NC(=O)Nc4ccccc4OC)ccc(=O)n2C3)cc1	19%
CC1CCN(c2nc3c(S(=O)(=O)c4ccccc4)nnn3c3ccc(Cl)cc23)CC1	1.1µM*
Cn1nc(-c2ccccc2F)c2cc(C(=O)NCc3ccc(Cl)cc3)sc21	i
O=C(c1ccccc1Cl)N1CCCC(c2nn(-c3cccc(Cl)c3)c(=O)[nH]2)C1 (centres undefined)	i
CCC(=O)N(C1CCOCC1)C1CCN(S(=O)(=O)c2ccccc2CC)CC1	i
O[C@@H]1C[C@@H](c2nc(C3CC3)no2)N(Cc2ccc(OC(F)(F)F)cc2)C1	i

High-throughput results as filed in PubChem BioAssay.
